Experimental findings from PubChem BioAssay (NCATS) are described below.

Molecules are shown by their SMILES. Records with an inconclusive call do not appear. Values without a mark were called inactive. The source made the active and inactive calls. Calls follow the shape of the dose curve; as a rule, active = well fitted cell-killing curve with a large enough effect; inconclusive = small, poorly fitted or top-dose-only effect; inactive = no such curve, though single readings can be large or run the other way. Positions of bridges follow the written chain, without caps; N, C: chain ends. Non-standard residues stand in square brackets, D forms with d. Residues, ends and D or L forms follow the SMILES beside them. ξ: configuration not given here. *: point of attachment. Octanoyl(6-Me) = CCC(C)CCCCC(=O)*; ξThr(3R) = C[C@@H](O)C(N)C(=O)O; dDab = NCC[C@@H](N)C(=O)O; Dab = NCC[C@H](N)C(=O)O
% is scaled to controls: 0 for no effect and ±100 for the full control effect; potency is read from the fitted curve at half-maximal effect.

This assay can be described thus: qHTS of pediatric cancer cell lines to identify multiple opportunities for drug repurposing: Primary screen for MG 63 (6-TG R) cells (AID 1347105). Also: nearly all actives have a fitted effect of over 50% in size. Conditions: MG 63 (6-TG R) viability, CellTiter-Glo, 48 h; series mostly up to 46 µM; activity change, negative = cytotoxic: at the top concentration. The source says:
Drug repurposing or repositioning has been offered as a strategy for drug development in oncology programs. This approach has special potential for childhood cancers and other rare or orphan diseases, where the expected return on new drug development has been a disincentive to pharmaceuticals. […] In this project we exploit the poly-pharmacology of drugs to discover new indications via phenotypic screening of a panel of 19 well-characterized cell lines derived from solid tumors seen in children and adolescents. The goal is to identify approved drugs with previously unrecognized anticancer properties that has the potential to reveal new mechanisms and biological processes involved in carcinogenesis or drug resistance. We employed a titration-based paradigm (quantitative high-throughput screening or qHTS), where all compounds were tested at multiple concentrations for their effect on cell viability. Concentration-response curves (CRCs) were derived directly from the primary screen, and both potency and efficacy values were used to identify compounds with robust bioactivity profiles. We screened the NIH Chemical Genomics Center (NCGC) Pharmaceutical Collection (NPC) and Mechanism Interrogation Plate (MIPE) small molecule collections of approved and investigational compounds against these cell lines; and measured metabolically active cells after 48 hours of compound treatment as a proxy for cell viability. […] Assay Submitter: Nathalia J. Martinez, National Center for Advancing Translational Sciences, National Institutes of Health, Rockville, MD, USA; email: natalia.martinez@nih.gov Shen, M et al. Quantitative high-throughput phenotypic screening of pediatric cancer cell lines identifies multiple opportunities for drug repurposing. Oncotarget 2017 Dec 19;9(4):4758-4772. PMID 29435139.
The cells were obtained from University of North Carolina (UNC), Pediatric Preclinical Testing Program (PPT), and Coriell Institute (CI). qHTS cell viability assay: Cells were assayed in growth media at a density of 500-1,000 cells/well. Five microliters of cells were dispensed into 1,536-well, white, solid-bottom, TC-treated plates (Greiner Bio One) using a multidrop dispenser and incubated at 37 degrees C, 5% CO2, under a humidified atmosphere for 5 hours. Twenty-three nanoliters of compounds and controls (neutral control DMSO or positive control bortezomib at final concentration of 2.3 µM) were subsequently transferred by Kalypsys pintool. For primary screens, the MIPE collection was tested at 11-point dilutions (final concentrations range from 0.78 nM to 46 µM) and the NPC collection at 8-point dilutions (final concentrations range from 0.59 nM to 46 µM). Compounds tested in follow-up screens were assayed at 11-point dilutions. Cells were incubated for 48 hours, followed by addition of 3 µL of CellTiter-Glo (Promega). After a 15 min incubation at room temperature, samples were analyzed for luminescence intensity using a ViewLux High-throughput CCD imager equipped with clear filters.
Regarding `CC(C)(C)c1nc2c3cc[nH]c(=O)c3c3cc(F)ccc3c2[nH]1`, the “activity change, negative = cytotoxic” value is 1.35%.

As for `COc1ccnc2[nH]cc(C(=O)C(=O)N3CCN(C(=O)c4ccccc4)C[C@@H]3C)c12`, the “activity change, negative = cytotoxic” value was 25%.

For the molecule `Cn1cc(CNCC2CCN(c3ncc(C(=O)NO)cn3)CC2)c2ccccc21`, the Potency was 0.187 µM (active).

On to `C[C@H](CCC(=O)O)[C@H]1CC[C@H]2[C@@H]3[C@H](O)C[C@@H]4C[C@H](O)CC[C@]4(C)[C@@H]3CC[C@]12C`, for which the “activity change, negative = cytotoxic” value is 3.42%.

For `O=c1c(O)c(-c2ccc(O)c(O)c2)oc2cc(O)ccc12`, the “activity change, negative = cytotoxic” value was -25.8%.

Consider `COc1ccc([C@@H]2CNC(=O)C2)cc1OC1CCCC1`, for which the Potency was 5.9 µM (active).

Regarding `CC(O)(C#Cc1ccc2c(c1)N(c1nc(N)ncc1Cl)CC2)c1nccs1` (stereo not given), the Potency is 9.35 µM (active).

Take `C[C@H]1COc2c(N3CCN(C)CC3)c(F)cc3c(=O)c(C(=O)O)cn1c23`: the “activity change, negative = cytotoxic” value was 51.6%.

For the molecule `CC(C(C)N1CC(=O)NC(=O)C1)N1CC(=O)NC(=O)C1` (stereo not given), the “activity change, negative = cytotoxic” value was -16.7%.

On to `O=c1[nH]c(=O)n([C@H]2C[C@@H](O)[C@@H](CO)O2)cc1C=CBr`, for which the “activity change, negative = cytotoxic” value was 0.869%.

For `N[C@H]1CN(c2c(F)cc3c(=O)c(C(=O)O)cn(C4C[C@@H]4F)c3c2Cl)CC12CC2` (stereo not given in full), the “activity change, negative = cytotoxic” value is 42%.

Take `Cc1onc(-c2ccccc2)c1C(=O)N[C@@H]1C(=O)N2[C@@H](C(=O)O)C(C)(C)S[C@@H]12`: the “activity change, negative = cytotoxic” value was -3.53%.

As for `COC(=O)C=CC(=O)OC`, the Potency is 0.235 µM (active).

Regarding `Cc1cc(-c2nnc3n2CCCCC3)c(C)n1-c1ccccc1`, the “activity change, negative = cytotoxic” value is -16.3%.

Regarding `Cn1cc(C=CC(=O)c2cccc(F)c2)cc1C=CC(=O)NO`, the “activity change, negative = cytotoxic” value is -16%.

For the molecule `CON=C(C(=O)N[C@@H]1C(=O)N2C(C(=O)O)=C(Cn3ccc(=N)n3CCO)CS[C@H]12)c1csc(N)n1`, the “activity change, negative = cytotoxic” value is -14.1%.

Regarding `Nc1nc2c(c(=O)[nH]1)N(C=O)[C@H](CNc1ccc(C(=O)N[C@@H](CCC(=O)O)C(=O)O)cc1)CN2`, the “activity change, negative = cytotoxic” value was -1.63%.

As for `COc1ccc(CCC(=O)c2c(O)cc(O[C@@H]3O[C@H](CO)[C@@H](O)[C@H](O)[C@@H]3O[C@@H]3O[C@@H](C)[C@H](O)[C@@H](O)[C@@H]3O)cc2O)cc1O`, the “activity change, negative = cytotoxic” value is -8.85%.

On to `COc1cccc2c1C(=O)c1c(O)c3c(c(O)c1C2=O)C[C@@](O)(C(C)=O)C[C@H]3O[C@H]1C[C@H](N)[C@H](O)[C@H](C)O1`, for which the Potency is 0.372 µM (active).

Turning to `O=C(O)CCCCCC(=O)NN=C1CCCC1`, the “activity change, negative = cytotoxic” value was -7.62%.

In the case of `CCn1c(=O)c2c(nc(C=Cc3ccc(OC)c(OC)c3)n2C)n(CC)c1=O`, the “activity change, negative = cytotoxic” value was -17.7%.

For `N#CNC(=NCCCCCCOc1ccc(Cl)cc1)Nc1ccncc1`, the Potency is 14.8 µM (active).

Take `C[C@@H]1CC[C@@]2(OC1)OC1CC3C4CC=C5CC(O)CCC5(C)C4CCC3(C)C1[C@@H]2C` (stereo not given in full): the “activity change, negative = cytotoxic” value was 3.04%.

Regarding `CCCCCCCCCCCC(CC1OC(=O)C1CCCCCC)OC(=O)C(CC(C)C)NC=O` (stereo not given), the “activity change, negative = cytotoxic” value was -14.9%.

On to `CCC(C)CCCCC(=O)N[C@@H](CCN)C(=O)NC(C(=O)N[C@H](CCN)C(=O)N[C@@H]1CCNC(=O)C([C@@H](C)O)NC(=O)[C@@H](CCN)NC(=O)[C@@H](CCN)NC(=O)[C@@H](CC(C)C)NC(=O)[C@H](Cc2ccccc2)NC(=O)[C@H](CCN)NC1=O)[C@@H](C)O` (stereo partly drawn) ({Octanoyl(6-Me)}-[Dab][ξThr(3R)][dDab][dDab][Dab]F[dL][dDab][dDab][ξThr(3R)]; lactam 4-C), for which the “activity change, negative = cytotoxic” value is -17.5%.

For the molecule `CCC[C@H]1C[C@H](C(=O)N[C@@H]([C@@H]2O[C@@H](SC)[C@@H](O)[C@@H](O)[C@@H]2O)[C@H](C)Cl)N(C)C1`, the “activity change, negative = cytotoxic” value is 23.8%.

As for `CCOC(=O)N1CCN([N+]([O-])=NOc2ccc([N+](=O)[O-])cc2[N+](=O)[O-])CC1`, the Potency is 18.7 µM (active).

On to `C=CC(=O)Nc1cccc(Nc2nc(NC3CCC(N(C)C)CC3)nc3c2ncn3C(C)C)c1` (stereo not given), for which the Potency is 0.469 µM (active).

Consider `c1coc(CNc2ncnc3nc[nH]c23)c1`, for which the “activity change, negative = cytotoxic” value is -16.7%.

`CC(C)(O)[C@H]1CC[C@@](C)([C@H]2[C@@H](O)C[C@@]3(C)[C@@H]4C[C@H](O[C@@H]5O[C@H](CO)[C@@H](O)[C@H](O)[C@@H]5O)[C@H]5C(C)(C)[C@@H](O[C@@H]6OC[C@@H](O)[C@H](O)[C@@H]6O)CC[C@@]56C[C@@]46CC[C@]23C)O1`: the “activity change, negative = cytotoxic” value is 9.83%.

With `O=C(Nc1cc2cc[nH]c2cn1)c1ccccc1`, the Potency was 14.8 µM (active).

`COc1ccc(C(C)=O)c(O)c1`: the “activity change, negative = cytotoxic” value is -4.34%.

In the case of `OC[C@H]1OC(O)C[C@@H](O)[C@H]1O` (stereo not given in full), the “activity change, negative = cytotoxic” value was 12.5%.

`Cc1nc(NC(=O)N2CCC[C@@H]2C(N)=O)sc1-c1ccnc(C(C)(C)C(F)(F)F)c1`: the Potency is 1.18 µM (active).

`CCC(C(=O)O)C1CCC(C)C(C(C)C(O)C(C)C(=O)C(CC)C2OC3(C=CC(O)[C@@]4(CC[C@](C)(C5CC[C@@](O)(CC)C(C)O5)O4)O3)C(C)CC2C)O1` (stereo not given in full): the Potency was 18.7 µM (active).

For the molecule `CC[C@H](CC[C@@H](C)[C@H]1CC[C@H]2[C@@H]3CC=C4C[C@@H](O)CC[C@]4(C)[C@@H]3CC[C@]12C)C(C)C`, the “activity change, negative = cytotoxic” value was -8.1%.

For `CCN(C(=O)c1c(O)c2c(Cl)cccc2n(C)c1=O)c1ccccc1`, the “activity change, negative = cytotoxic” value was -21.3%.

For the molecule `CC(=O)OCC(=O)[C@@]1(O)CC[C@H]2[C@@H]3CCC4=CC(=O)CC[C@]4(C)[C@@H]3C(=O)C[C@@]21C`, the “activity change, negative = cytotoxic” value is -8.13%.

In the case of `CCN1CCN(C(=O)N[C@H](C(=O)N[C@@H]2C(=O)N3C(C(=O)O)=C(CSc4nnnn4C)CS[C@@H]23)c2ccc(O)cc2)C(=O)C1=O`, the activity change, negative = cytotoxic is 4.31% [at 9.22 µM].

As for `CNC(=O)c1ccc(Nc2cc(Nc3ccccc3S(=O)(=O)C(C)C)c3cc[nH]c3n2)nc1`, the Potency is 5.9 µM (active).
